From PubChem
In the library only some 19% were active in any assay of this set; here they are far more common.
DT40 TDP1 CPT: qHTS for Inhibitors of human tyrosyl-DNA phosphodiesterase 1 (TDP1): qHTS in cells in presence of CPT | chicken DT40 Tdp1-/-;hTDP1 cells + 20 nM CPT, ATP luminescence, 48 h | Potency, µM (top dose mostly 46.2 µM), without a hit: top-dose activity change, negative = growth inhibition, hits mostly inhibitors | 12% of 420,000 active | AID 686979, 2013; also: potency is read from the fitted curve at half-maximal effect; nearly all actives have a fitted effect of over 55% in size
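Chicken DT40 Tdp1-/- cells stably complemented with human TDP1 were seeded at 400 cells/well in medium containing 20 nM camptothecin, exposed to pin-transferred compounds, and grown at 37 °C for at least 48 hr. Viability was read as ATP luminescence.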
DT40 TDP1 no CPT: qHTS for Inhibitors of human tyrosyl-DNA phosphodiesterase 1 (TDP1): qHTS in cells in absence of CPT. DT40 Tdp1-/- hTDP1 cells, no CPT, ATP luminescence, 48 h. Potency, µM (highest dose often 46.2 µM), for the others: top-dose activity change, negative = growth inhibition, usual class: inhibitors. 15% of 420,000 active. AID 686978, 2013; also: potency is read from the fitted curve at half-maximal effect; nearly all actives have a fitted effect of over 55% in size
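Stably hTDP1-transfected Tdp1-null chicken DT40 cells were treated with library compounds minus camptothecin and grown for at least 48 hr at 37 °C, after which cellular ATP was quantified by luminescence.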
HT1080-NT tox: qHTS for induction of synthetic lethality in tumor cells producing 2HG: qHTS for the HT-1080-NT fibrosarcoma cell line; HT-1080-NT fibrosarcoma viability, CellTiter-Glo ATP luminescence, 48 h; Potency, µM (top dose mostly 46.1 µM), for the others: at the top dose activity, negative = less viability, most hits filed as cytotoxic; 1.6% of 360,000 active; AID 686970, 2013;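 also: NT is the 2HG producing partner of a matched IDH1 knockdown line; potency is read from the fitted curve at half-maximal effect; 0% = DMSO-treated cells and -100% = media-only wells without cells; nearly all actives have a fitted effect of over 55% in size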
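Compounds were tested in concentration-response format on HT-1080-NT cells for 48 hours at 37 degrees C. Cell viability came from CellTiter-Glo luminescence; curves were classified by r2, response magnitude and activity.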
HT1080 IDH1KD tx: qHTS for induction of synthetic lethality in tumor cells producing 2HG: qHTS for the HT-1080-IDH1KD cell line; HT-1080 IDH1 knockdown viability, ATP luminescence, 48 h; Potency, µM (titrated, usually from 46.1 µM), for inactives: at the highest dose activity, negative = toxicity, actives largely listed as cytotoxic; 2% of 360,000 active; AID 686971, 2013;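 also: potency is read from the fitted curve at half-maximal effect; 0% = DMSO wells and -100% = cell-free medium wells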
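% activity derives from luminescence (CellTiter-Glo), normalised to DMSO and no-cell wells. HT-1080-IDH1KD cells, 750/well, had 48 h compound exposure at 37 °C.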
IL-1B inflam inh: qHTS for Inhibitors of Inflammasome Signaling: IL-1-beta AlphaLISA Primary Screen. THP-1 LPS/ATP IL-1B secretion, AlphaLISA, 16 h; stronger effect = lower value. activity change, % at 57.5 µM. 4.7% of 360,000 active. AID 743279, 2014; in the data active = activity change below about -50%; inconclusive = mostly about -30% to -49%
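THP-1 cells pretreated 1 hr with compounds (up to 57.5 uM final), then stimulated with LPS (250 ng/mL final) plus ATP (1.25 mM final); secreted IL-1B measured by AlphaLISA after 16 hr, decreased signal indicating inhibition.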
An asterisk follows results filed as active; ? = inconclusive; · = no result shown; [ ] = remark or other dose. Unless noted, calls follow the shape of the dose curve; as a rule, active = well fitted curve in the direction sought with a large enough effect; inconclusive = small, poorly fitted or top-dose-only effect, or another doubt; inactive = no such curve, though single readings can be large; an effect the other way counts as inactive or inconclusive. Unless noted, % is scaled to controls: 0 for no effect and ±100 for the full control effect.

SMILES	DT40 TDP1 CPT	DT40 TDP1 no CPT	HT1080-NT tox	HT1080 IDH1KD tx	IL-1B inflam inh
CC1CCN(Cc2ccc(-c3nnn(CC(=O)Nc4ccccc4Cl)n3)cc2)CC1	16µM*	21µM*	-3%	-9%	10
Cn1c(=O)c2ccccc2n2c(CCl)nnc12	12µM*	15µM*	?	?	-17
O=C(CCCOc1ccc(Cl)cc1Cl)NCCc1nnc2ccccn12	-19%	-23%	16%	9%	0
O=C(Nc1ccnn1C1CCN(CC(O)CO)CC1)C1CCCC1 (centres undefined)	-3%	6%	1%	-2%	7
N[C@H](C(=O)O)[C@@H]1C[C@@H]1C(=O)O	10%	-3%	·	·	·
COc1ccc(-c2cc(C(=O)NC3CCCC3)c3ccccc3n2)cc1OC	?	15µM*	-4%	-9%	20
CCCCn1nnnc1C(c1ccccc1)N1CCN(c2ccccn2)CC1 (centres undefined)	-46%	16µM*	15%	10%	?
Cc1ccc(-n2c(SCc3nc(-c4ccc(Cl)cc4)no3)nnc2-c2ccncc2)cc1	15µM*	16µM*	·	·	·
O=C(NNC(=S)Nc1ccc(Cl)c(Cl)c1)c1ccccn1	2.9µM*	1.5µM*	-19%	?	101
Cc1ccc(N(C)C(=O)Cn2ncc3c([nH]c4ccccc43)c2=O)cc1C	12µM*	?	·	·	·
Cc1ccc(S(=O)(=O)N2CCN(c3ncnc4sccc34)CC2)cc1C	5.8µM*	5.8µM*	?	?	-18
COc1cccc(C2C=C(c3ccc(Br)s3)Nc3ncnn32)c1OC (centres undefined)	?	?	6%	5%	-18
O=C(N/N=C/c1ccc([N+](=O)[O-])o1)C(=O)Nc1ccc(C(=O)O)cc1	-24%	-14%	-17%	9%	18
CCc1nnc(NC(=O)c2ccc(S(=O)(=O)N(CCOC)CCOC)cc2)o1	-4%	2%	4%	12%	17
Cc1ccc(CNC(=O)C2CCN(S(=O)(=O)c3ccc4c(c3)oc(=O)n4C)CC2)cc1	-9%	-17%	·	·	·
Cc1ccc2c(c1)NC(=O)C(CC(=O)Nc1ccc(Br)c(C)c1)O2 (centres undefined)	-4%	-13%	16%	0%	-1
Cn1cc(S(=O)(=O)NC2CCCCC2)c(=O)n(C)c1=O	14%	-5%	14%	8%	-3
CC(=O)c1ccc(NC(=S)NC(C)c2ccc(Cl)cc2Cl)cc1 (centres undefined)	?	29µM*	?	?	-73*
Cc1cc(OCCCC(=O)NCCc2nnc3ccccn23)ccc1Cl	?	16µM*	-5%	-3%	18
CC(=O)Cc1nsc(NC(=O)c2ccc(COc3ccccc3)o2)n1	-5%	-17%	-7%	-14%	0
CN(C/C=C/c1ccccc1[N+](=O)[O-])Cc1ccccc1	?	?	2%	3%	17
C[C@@H](C(=O)N1CCN(C(=O)OC(C)(C)C)CC1)n1cc(CCC(=O)O)nn1	16%	0%	2%	6%	10
COc1cccc(Nc2ncnc3ccccc23)c1	?	?	-6%	30%	-3
COCCn1c(=O)[nH]c2cc(C(=O)N3CCN(c4cccc(Cl)c4)CC3)ccc2c1=O	23µM*	9.2µM*	11%	-4%	-26
OC(CN1CCN(c2ccccc2)CC1)c1c[nH]c2ccccc12 (centres undefined)	?	?	-17%	-30%	1
SMILES	DT40 TDP1 CPT	DT40 TDP1 no CPT	HT1080-NT tox	HT1080 IDH1KD tx	IL-1B inflam inh
CCOc1ccccc1C(=O)NC1CCNCC1	5%	21%	-7%	-6%	-3
NC(c1ccccc1)c1csc(Nc2cc(Oc3ccccc3)ncn2)n1 (centres undefined)	18µM*	16µM*	?	?	-77*
CC1=C(C(=O)Nc2ccccc2F)C(c2ccsc2)C2=C(CC(c3ccccc3)CC2=O)N1 (centres undefined)	26µM*	26µM*	-17%	-19%	-18
Cc1ccc(C(c2c(C)n(C)n(-c3ccccc3)c2=O)c2c(C)n(C)n(-c3ccccc3)c2=O)s1	-16%	?	-7%	-22%	25
Clc1ccc(CSc2nncn2-c2ccc3c(c2)OCCO3)cc1	2.6µM*	5.8µM*	16µM*	5.2µM*	·
COc1cc(NC(=O)CSCc2cnn(-c3ccccc3)c2-n2cccc2)cc(OC)c1	?	15µM*	-4%	-22%	-9
CN(C)S(=O)(=O)c1ccc(C(=O)NC2CCCc3ccccc32)cc1 (centres undefined)	6%	-15%	-5%	-2%	13
O=C(N/N=C/c1ccc(C(F)(F)F)cc1)c1ccc(O)cc1	?	?	0%	?	?
CCN1/C(=C\C=C2\C(=O)N(c3ccccc3)C(=S)N2C)Sc2ccccc21	?	10µM*	-3%	19%	-3
Cc1cc(NC(=O)c2cc(-c3ccncc3)nc3ccccc23)ccc1Br	23µM*	?	3%	-21%	-50*
Cc1ccc2[nH]cc(C(c3ccccc3)c3ccc(C)s3)c2c1 (centres undefined)	?	18µM*	·	·	·
c1ccc(-c2nnc(CN3CCCCC3)o2)cc1	-6%	-12%	-4%	-5%	14
CCN=c1scc(-c2ccccc2)n1/N=C/c1ccccn1	4.1µM*	3.7µM*	?	?	-58*
Cc1c(NC(=S)N2CCN(c3cccc(Cl)c3)CC2)c(=O)n(-c2ccccc2)n1C	0%	?	-14%	-19%	32
CN(C(=O)CSc1nc2ccc(NC(=O)c3ccccc3F)cc2s1)c1ccccc1	15µM*	9.2µM*	·	·	·
